Source: PubChem BioAssay
Activity calls are given as the source filed them.

Key:
[1] = test system: XIP peptide (Xip251-270) binding; experiment: small-molecule binders of XIP peptide, primary screen, biochemical, small-molecule microarray, fluorescence 635/667 nm, 0.1 µg/mL protein (AID 1182); details: fluorescent protein binding, 635 nm, higher = more signal, called active from +8 up or from −8 down
[2] = test system: XIP peptide (Xip251-270); experiment: small-molecule binders of XIP peptide, primary screen, biochemical, small-molecule microarray, fluorescence 635/667 nm, 0.5 µg/mL protein (AID 1183); details: small-molecule microarray binding, fluorescence 635 nm; higher = more signal
[3] = Plasmodium falciparum growth inhibition, primary screen, strain 3D7, DAPI fluorescence, 100 nL (AID 1184);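 also: parasites grown inside human red blood cells in medium with human serum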; details: P. falciparum 3D7 growth, 3 d, higher = more signal
[4] = biological target: Homeobox protein Hox-A13 (Mus musculus) (UniProt Q62424); experiment: inhibitors of HoxA13-DNA binding, primary screen, biochemical, fluorescence polarization, labeled oligonucleotide (AID 1185); details: 15 min, higher = more signal, called active from +8 up or from −8 down
Chain of Homeobox protein Hox-A13 (Mus musculus) (Q62424 whole entry, looked up): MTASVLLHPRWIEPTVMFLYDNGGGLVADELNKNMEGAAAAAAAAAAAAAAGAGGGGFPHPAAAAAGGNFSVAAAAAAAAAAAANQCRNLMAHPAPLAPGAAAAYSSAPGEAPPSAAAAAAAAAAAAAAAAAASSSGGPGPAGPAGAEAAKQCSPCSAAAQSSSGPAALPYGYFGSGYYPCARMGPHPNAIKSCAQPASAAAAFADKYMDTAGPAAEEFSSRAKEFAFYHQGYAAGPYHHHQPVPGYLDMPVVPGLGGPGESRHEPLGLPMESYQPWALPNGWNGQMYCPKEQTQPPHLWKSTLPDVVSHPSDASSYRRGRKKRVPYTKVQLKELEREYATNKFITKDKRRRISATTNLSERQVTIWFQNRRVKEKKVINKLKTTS

SMILES	composite z-score [1]	composite z-score [2]	z-score [3]	z-score [4]
C[C@@H](ON=C1[C@H]2CCn3c(=O)n(-c4ccccc4)c(=O)n3[C@H]2[C@H](O)[C@@H]2O[C@H]12)c1cn([C@@H]2COC[C@H]2O)nn1	-0.24 (inactive)	0.324	0.0979	-2.77 (inactive)
CO[C@@H]1C=CCC(=O)N[C@@H](C)C(=O)OC[C@@H](OC)[C@H](C)CCCC(=O)OC[C@H]1C	-0.203 (inactive)	0.111	0.0984	-0.313 (inactive)
O=C1[C@H]2[C@H]3[C@H](O)[C@H](O)CC(=NOCc4ccccc4)[C@@H]3CC[C@H]2C(=O)N1C[C@@H]1CCCO1	-0.308 (inactive)	0.625	-0.0671	-1.49 (inactive)
C#CCCCON=C1C[C@@H](O)[C@@H](O)[C@@H]2[C@@H]3C(=O)N(CC)C(=O)[C@@H]3CC[C@@H]12	0.901 (inactive)	0.555	-0.0961	-0.918 (inactive)
CCOC(=O)[C@H](CC(C)C)NC(=O)CCC1CC(OC(=O)NCc2cccc3ccccc23)CC2(CCCC(COC(=O)NCC3CCCCC3)O2)O1 (some centres undefined)	-0.145 (inactive)	0.539	-2.01	-4.22 (inactive)
C#CCCCON=C1C[C@@H](O)[C@@H](O)[C@@H]2[C@@H]3C(=O)N(Cc4ccccc4)C(=O)[C@@H]3CC[C@@H]12	-0.186 (inactive)	-0.148	0.542	-0.417 (inactive)
COCCNC(=O)OCC1CCCC2(CC(OC(=O)NCc3ccc4c(c3)OCO4)CC(CCC(=O)N[C@@H](C)C(=O)OC)O2)O1 (some centres undefined)	0.412 (inactive)	0.623	-2	-6.4 (inactive)
CCOC(=O)[C@H](CC(C)C)NC(=O)CCC1CC(OC(=O)NCc2cccc3ccccc23)CC2(CCCC(COC(=O)NCCOC)O2)O1 (some centres undefined)	-0.182 (inactive)	0.446	-1.88	-3.68 (inactive)
C[C@@H]1CC[C@H]2C(=O)O[C@@H](COc3ccc(C(C)(C)C)cc3)CN2[C@@H]1c1ccc(Br)cc1	0.286 (inactive)	0.0087	0.093	0.347 (inactive)
CCCCc1nc2c(c3c1C[C@H](C)OC3)CN(CCOc1ccccc1)CC2	1.4 (inactive)	0.566	0.964	-4.81 (inactive)
C=CC1=C[C@H](O)[C@@H]2O[C@@H]2C12OCCCO2	-0.49 (inactive)	0.343	-0.706	-1.87 (inactive)
Cc1ccc(S(=O)(=O)n2c3ccccc3c3nnc(C(=O)c4ccccc4)nc32)cc1	0.912 (inactive)	0.249	0.892	-3.73 (inactive)
CCOC(=O)[C@H](CC(C)C)NC(=O)CCC1CC(OC(=O)NCCc2ccc(F)cc2)CC2(CCCC(COC(=O)NCC(c3ccccc3)c3ccccc3)O2)O1 (some centres undefined)	0.298 (inactive)	0.836	-1.02	-6.92 (inactive)
O=C1C[C@@H](O)[C@@H](O)[C@@H]2[C@@H]3C(=O)N(c4cccc(Oc5ccccc5)c4)C(=O)[C@@H]3CC[C@H]12	0.0532 (inactive)	0.111	1.33	-0.14 (inactive)
CCOC(=O)[C@H](Cc1ccccc1)NC(=O)CCC1CC(OC(=O)NCc2ccc3c(c2)OCO3)CC2(CCCC(COC(=O)NCCc3ccccc3OC)O2)O1 (some centres undefined)	0.581 (inactive)	0.798	-1.78	-4 (inactive)
COC(=O)[C@H](C)NC(=O)CCC1CC(OC(=O)NCCc2ccc(F)cc2)CC2(CCCC(COC(=O)NCCC(C)C)O2)O1 (some centres undefined)	0.162 (inactive)	0.74	-0.861	-6.77 (inactive)
C[C@H](ON=C1[C@H]2CCn3c(=O)n(-c4ccccc4)c(=O)n3[C@H]2[C@H](O)[C@@H]2O[C@H]12)c1cn([C@H](CO)Cc2ccccc2)nn1	2.76 (inactive)	0.238	0.0242	-3.02 (inactive)
CON=C[C@@H](NS(=O)(=O)c1ccc(C)cc1)[C@H](C)C=CCC(=O)OC	0.212 (inactive)	0.332	1.25	1.12 (inactive)
CCOC(=O)[C@H](Cc1ccccc1)NC(=O)CCC1CC(OC(=O)NCCc2ccc(F)cc2)CC2(CCCC(COC(=O)NCCc3ccccc3OC)O2)O1 (some centres undefined)	-0.157 (inactive)	0.525	-1.94	-2.27 (inactive)
COC(=O)CC=C[C@@H](C)[C@@H](C=NOC[C@@H](O)[C@H]1O[C@@H]2OC(C)(C)O[C@@H]2[C@H]1O)NS(=O)(=O)c1ccc(C)cc1	0.0133 (inactive)	-0.0003	1.4	0.413 (inactive)
COC(=O)[C@H](C)NC(=O)CCC1CC(OC(=O)NCc2ccc3c(c2)OCO3)CC2(CCCC(COC(=O)NCCc3ccccc3OC)O2)O1 (some centres undefined)	0.516 (inactive)	0.588	-0.143	-6.43 (inactive)

SMILES	composite z-score [1]	composite z-score [2]	z-score [3]	z-score [4]
CO[C@H]1COC(=O)CC=C[C@H](C)COC(=O)[C@@H](C)NC(=O)CC=C[C@@H]1C	0.0921 (inactive)	0.424	-1.19	-1.07 (inactive)
CCOC(=O)[C@H](Cc1ccccc1)NC(=O)CCC1CC(OC(=O)NCc2cccc3ccccc23)CC2(CCCC(COC(=O)NCCC(C)C)O2)O1 (some centres undefined)	0.646 (inactive)	0.027	0.0857	-5.99 (inactive)
CO[C@H]1COC(=O)[C@@H](C)COC(=O)[C@H](C)NC(=O)CC=C[C@H]1C	-0.166 (inactive)	0.564	-0.455	-0.236 (inactive)
COc1ccc(COC(=O)NN=C2C[C@@H](O)[C@@H](O)[C@@H]3[C@@H]4C(=O)N(c5ccc(F)cc5F)C(=O)[C@@H]4CC[C@H]23)cc1	0.051 (inactive)	0.393	-1.93	-6.79 (inactive)
C[C@@H]1C=CCC(=O)OC[C@H]2O[C@@H](C=C[C@@H]2O)[C@H](C)C=CCC(=O)OC1	1 (inactive)	0.538	0.387	-0.659 (inactive)
COc1cccc([C@H]2Oc3ccc(OC)cc3C(=NOC[C@@H](O)COCc3ccco3)[C@@H]2O)c1	0.252 (inactive)	-1.5	0.563	-5.25 (inactive)
CC1O[C@H]2C3=C(C(=O)[C@@H]4O[C@@H]4[C@H]3O)[C@@H]1C1[C@@H](C)OC=C3[C@H](O)C4O[C@@H]4C(=NOCc4ccccc4)[C@]312 (some centres undefined)	-0.319 (inactive)	0.563	-0.352	-1.93 (inactive)
O=C(NN=C1C[C@@H](O)[C@@H](O)[C@@H]2[C@@H]3C(=O)N(C4CCCCC4)C(=O)[C@@H]3CC[C@H]12)OCc1ccccc1	-0.142 (inactive)	0.109	-0.0276	-5.03 (inactive)
CCCNC(=O)OC[C@H]1O[C@H](CCON=C(C)CCN2CCCc3nc(C)c(C)cc32)C=C[C@@H]1Oc1ccc(OC)cc1	-0.0364 (inactive)	0.527	-2.33	-5.56 (inactive)
CSCC[C@@H]1NC(=O)CC=C[C@@H](C)COC(=O)[C@@H](C)COC1=O	-0.082 (inactive)	-0.318	-0.866	0.572 (inactive)
CCCCC#C[C@@H]1C=C[C@H](Oc2cc(OC)c(OC)c(OC)c2)[C@@H](COC(=O)OCC)O1	0.392 (inactive)	0.355	0.421	-5.07 (inactive)
CO[C@H]1COC(=O)[C@@H](C)COC(=O)[C@H](COCc2ccccc2)NC(=O)CC=C[C@H]1C	-0.0299 (inactive)	-0.474	-0.386	-1.96 (inactive)
COc1ccc(O[C@H]2C=C[C@@H](c3ccccc3)O[C@@H]2COC(=O)CCC(C)=NOC[C@@H](O)[C@H]2O[C@@H]3OC(C)(C)O[C@@H]3[C@H]2O)cc1	0.162 (inactive)	-0.0871	0.651	-5.83 (inactive)
CC(C)=CCCC(C)=CCON=C1C[C@@H](O)[C@@H](O)[C@@H]2[C@@H]3C(=O)N(C[C@@H]4CCCO4)C(=O)[C@@H]3CC[C@H]12	0.243 (inactive)	0.378	-0.0721	-3.8 (inactive)
CC(C)[C@@H](OCc1ccccc1)[C@H](C)C=NOC[C@@H](O)COCc1ccco1	-0.0277 (inactive)	-0.273	1.4	-2.74 (inactive)
CCOC(=O)[C@H](CC(C)C)NC(=O)CCC1CC(OC(=O)NCCc2ccc(F)cc2)CC2(CCCC(COC(=O)NCC3CCCCC3)O2)O1 (some centres undefined)	-0.0257 (inactive)	0.437	-1.9	-7.04 (inactive)
CC(C)CON=C1C[C@@H](O)[C@@H](O)[C@@H]2[C@@H]3C(=O)N(c4ccc(F)cc4F)C(=O)[C@@H]3CC[C@H]12	0.0163 (inactive)	0.37	0.0017	-0.224 (inactive)
CCCNC(=O)OC[C@H]1O[C@H](CCON=Cc2ccc(C(=O)N3[C@H](c4ccc(C)cc4)[C@@H](C)CC[C@H]3C(=O)OC)cc2)C=C[C@@H]1Oc1ccc(OC)cc1	0.236 (inactive)	0.257	-2.3	-2.32 (inactive)
COC(=O)[C@H](C)NC(=O)CCC1CC(OC(=O)NCc2ccc3c(c2)OCO3)CC2(CCCC(COC(=O)NCc3cccc(C(F)(F)F)c3)O2)O1 (some centres undefined)	0.2 (inactive)	0.717	-2.06	-5.57 (inactive)
CON=C1[C@H]2CCn3c(=O)n(-c4ccccc4)c(=O)n3[C@H]2[C@H](O)[C@@H]2O[C@H]12	-0.0682 (inactive)	0.491	-0.573	-0.465 (inactive)
